Data as given in PubChem BioAssay.
The source made the active and inactive calls.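 Rule for the calls: active = viability loss from added drug above about 55%, and viability with drug at most 40%, in both replicates (limit read from the data, passing the limit was not always enough); inconclusive = both conditions met in only one replicate; inactive = neither replicate meets both conditions.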

test: reversal of MRP1-mediated doxorubicin resistance, pilot screen, H69AR cells, doxorubicin co-treatment (AID 601); details: H69AR cells + 2 uM doxorubicin, CellTiter-Glo, 72 h; at 10 µM; stronger effect = higher value

Structure (SMILES) | differential viability (reversal)
CCOc1ccc(S(=O)(=O)Nc2cccc(Cl)c2)cc1 | -41.9% (inactive)
O=C(OCc1nnc(-c2ccccc2)o1)c1ccc2ccccc2n1 | -0.715% (inactive)
COc1ccc(-c2nnc3sc(-c4c(OC)cccc4OC)nn23)cc1 | -7.34% (inactive)
CC1=Nn2c(nnc2-c2cc(-c3ccccc3)n[nH]2)SC1 | 7.02% (inactive)
COc1cccc(C2C(C#N)=C(N)OC3=C2C(=O)CCC3)c1OC(=O)c1ccco1 (stereo unspecified) | 13.1% (inactive)
CCN(C1CCCCC1)S(=O)(=O)c1ccc(OC)c(C)c1 | 15.7% (inactive)
O=C(C1CC1)N1CCc2cc(S(=O)(=O)N(CCO)Cc3ccccc3)ccc21 | -1.38% (inactive)
COc1ccc(Cl)cc1S(=O)(=O)n1cnc2ccccc21 | -49.8% (inactive)
CCOC(=O)C(CC)Sc1nc2c(c(=O)[nH]c(=O)n2C)n1C/C=C(/C)Cl (stereo unspecified) | 20.7% (inactive)
Cc1cc2c(c(=O)o1)C(Cc1ccccc1)C(C#N)=C(N)O2 (stereo unspecified) | 21.6% (inactive)
Cc1nc2scc(-c3cccs3)c2c(=O)n1-n1cccc1 | 14.4% (inactive)
Cc1cc(-n2c(C)cc(C(=O)CSc3nc4ccccc4c(=O)n3Cc3ccco3)c2C)no1 | 4.09% (inactive)
N#Cc1c(NC(=O)c2ccc(Br)o2)n(-c2ccccc2)c2nc3ccccc3nc12 | -0.255% (inactive)
CCC1C(=O)n2nc(-c3ccccc3)cc2N=C1C (stereo unspecified) | 8.73% (inactive)
O=C(CN1C(=O)CSC1=O)N1CCc2ccccc2C1 | 0.255% (inactive)
C1CCc2nnc(-c3nnc4n3CCCCC4)n2CC1 | 6.52% (inactive)
